The panel holds about 79,000 compounds, 15% with a hit somewhere; the sample as a whole holds those more often. The source made the active and inactive calls. No stated cut-off is given here; in the data, active means growth inhibition above about 70%; inactive means the rest. Where a SMILES comes first, the peptide text is derived from it.
Experiments:
[1] = NCI Yeast Anticancer Drug Screen. Data for the rad50 strain (AID 155);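 further: 0% = growth of vehicle-only cultures of the same strain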; conditions: S. cerevisiae rad50 strain growth inhibition; at 50.0 µM; active compounds read high
How it was run: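 Relative growth inhibition (compound vs vehicle) was measured in yeast with a defined repair-gene alteration.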

[2] = NCI Yeast Anticancer Drug Screen. Data for the mec2-1 strain (AID 157); conditions: S. cerevisiae mec2-1 strain, at 50.0 µM, active compounds read high
How it was run: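 Each compound was tested on mec2-1 yeast, a strain altered in DNA damage repair or cell cycle control. Growth inhibition is reported relative to vehicle.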

[3] = NCI Yeast Anticancer Drug Screen. Data for the sgs1 mgt1 strain (AID 161);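 further: 0% = growth of cultures given vehicle only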; conditions: S. cerevisiae sgs1 mgt1 strain, at 50.0 µM, active compounds read high
How it was run: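 Inhibition of yeast growth, normalised to vehicle-treated controls, is reported for a strain bearing genetic alterations in DNA damage repair.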

[4] = NCI Yeast Anticancer Drug Screen. Data for the cln2 rad14 strain (AID 165);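 further: 0% = growth equal to vehicle treated cultures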; conditions: S. cerevisiae cln2 rad14 strain, at 50.0 µM, active compounds read high
How it was run: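 Test compounds were added to cln2 rad14 yeast cultures; inhibition of growth was then determined by comparison with vehicle treatment.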

[5] = NCI Yeast Anticancer Drug Screen. Data for the bub3 strain (AID 167); conditions: S. cerevisiae bub3 mutant strain, at 50.0 µM, active compounds read high
How it was run: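 Screening used yeast with an engineered genetic alteration affecting cell cycle control. Compound-exposed cultures were compared with vehicle cultures, and reduced growth was taken as inhibition.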

[6] = NCI Yeast Anticancer Drug Screen. Data for the mlh1 rad18 strain (AID 175); conditions: S. cerevisiae mlh1 rad18 strain growth inhibition; at 50.0 µM; active compounds read high
How it was run: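 Inhibition values reflect reduced growth of mutant yeast versus vehicle-treated controls following compound exposure; the mutations affect DNA damage repair.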

Structure (SMILES) | growth inhibition [1] | growth inhibition [2] | growth inhibition [3] | growth inhibition [4] | growth inhibition [5] | growth inhibition [6]
CCOC(=O)NC(=O)c1cn(C2OC(CO)C(O)C2O)c(=O)[nH]c1=O (configuration not stated) | 10.3% (inactive) | -18.6% (inactive) | -16.6% (inactive) | -5.9% (inactive) | 28.6% (inactive) | 44.5% (inactive)
CCCCCCCCCCCCCCCCCCCCCCCCSC(=N)N | 10.6% (inactive) | 0.15% (inactive) | 16.5% (inactive) | 26.4% (inactive) | -6.15% (inactive) | 12.9% (inactive)
C/C(N)=C\c1nc(=O)ccs1 | 10.9% (inactive) | 11.8% (inactive) | 2.35% (inactive) | 24.8% (inactive) | 5.2% (inactive) | 13.3% (inactive)
NC(=S)N/N=C\C(CC(O)C(O)CO)=N\NC(N)=S (configuration not stated) | 4.95% (inactive) | 6.55% (inactive) | 4.45% (inactive) | 8.7% (inactive) | 12.4% (inactive) | 10.2% (inactive)
O=c1[nH]c(=S)c2cncnc2n1C1OC(CO)C(O)C1O (configuration not stated) | 15.8% (inactive) | 11.8% (inactive) | -6.6% (inactive) | 10.2% (inactive) | -28.3% (inactive) | -26.4% (inactive)
COC(=O)/C(=N/NC(C)(C)C)C(C(=O)C=C(C)C)C(=O)C(=O)Nc1ccc(Cl)cc1C (configuration not stated) | 2.2% (inactive) | -1.55% (inactive) | -11.2% (inactive) | -28.9% (inactive) | -0.7% (inactive) | 0.8% (inactive)
Cc1csc(=S)n1C | -15.2% (inactive) | -3.2% (inactive) | -17.6% (inactive) | -5.8% (inactive) | -12% (inactive) | 0.4% (inactive)
CCOC(=O)/C=C\SCC(=O)OCC | -8.95% (inactive) | -4.1% (inactive) | -6.3% (inactive) | -33.4% (inactive) | 4.1% (inactive) | -14.9% (inactive)
C=CCN1C=CC=C/C1=C\C=C(/C#N)C(=O)OCC | 10.8% (inactive) | 12.7% (inactive) | 7.8% (inactive) | -15.2% (inactive) | -8.65% (inactive) | 7.35% (inactive)
CCN(CC)CCOc1ccc(OC)cc1 | -8.7% (inactive) | -0.6% (inactive) | -9.55% (inactive) | -35.2% (inactive) | -5.2% (inactive) | -0.8% (inactive)
COc1ccc(N2C(=O)C3c4[nH]c5ccccc5c4C4CCC(C(C)(C)C)CC4C3C2=O)cc1OC (configuration not stated) | 46.8% (inactive) | 18.4% (inactive) | 14.8% (inactive) | -3.4% (inactive) | 44.2% (inactive) | 38.1% (inactive)
N#CC(C#N)=C(N)/C(C#N)=C/c1ccc2[nH]ccc2c1 | -11% (inactive) | 6.95% (inactive) | -29.2% (inactive) | -24.9% (inactive) | -26.6% (inactive) | -24.1% (inactive)
C/C(=N\NC(C)(C)C)c1sc(-c2nc(C)c(/C(C)=N/NC(C)(C)C)s2)nc1C | 46.5% (inactive) | 3.9% (inactive) | -7.5% (inactive) | -20.6% (inactive) | 22.1% (inactive) | 21.8% (inactive)
O=C([O-])c1ccc(C(=O)[O-])cc1.O=C([O-])c1ccc(C(=O)[O-])cc1.[Mo+2].[Mo+2] | -38.6% (inactive) | 18.1% (inactive) | 2.85% (inactive) | 9.1% (inactive) | -11.8% (inactive) | 16.6% (inactive)
CCCOC(=O)C(=O)OCCC | 2.15% (inactive) | 21.6% (inactive) | -23.8% (inactive) | -6% (inactive) | -11.3% (inactive) | -9.2% (inactive)
CC(C)CC(N)C(=O)NC(C)C(=O)NC(CC(C)C)C(=O)O (stereo not drawn) (H-Leu-Ala-Leu-OH; configuration not given here) | 5.95% (inactive) | 21.4% (inactive) | 10.9% (inactive) | 1.9% (inactive) | 0.5% (inactive) | -3.1% (inactive)
COc1cc2[nH]c3c(c2cc1OC)CCN[C@]31CC[C@]2(CC3c4c(cc(OC)c(O)c42)CCN3C)C[C@H]1OC (some centres not stated) | 10.8% (inactive) | -6% (inactive) | -16.4% (inactive) | -2.9% (inactive) | 7.95% (inactive) | 7.35% (inactive)
Oc1cccc2ccc[n+](CCc3ccccc3)c12 | 1.4% (inactive) | 9.15% (inactive) | 8.7% (inactive) | -13.5% (inactive) | -5.9% (inactive) | 31.6% (inactive)
COC(=O)CC(NC(=O)OCc1ccccc1)C(=O)NC(COC(C)=O)C(=O)NCC(=O)OCc1ccccc1 (configuration not stated) | 28.4% (inactive) | 10.4% (inactive) | 10.3% (inactive) | 15.6% (inactive) | 3.2% (inactive) | 16.4% (inactive)
CC(=O)c1c(O)ccc2c(C)cc(=O)oc12 | 37.5% (inactive) | 18.8% (inactive) | 7.4% (inactive) | 3.1% (inactive) | 26.9% (inactive) | 15.8% (inactive)
Cc1cccnc1NC=O | -10.7% (inactive) | -12.2% (inactive) | -4.8% (inactive) | -17.6% (inactive) | -24.7% (inactive) | -9.7% (inactive)

Structure (SMILES) | growth inhibition [1] | growth inhibition [2] | growth inhibition [3] | growth inhibition [4] | growth inhibition [5] | growth inhibition [6]
COc1ccc(N2C(=O)C3c4[nH]c5ccccc5c4C4CCC(C(C)(C)C)CC4C3C2=O)c(C)c1 (configuration not stated) | 11.9% (inactive) | 1.95% (inactive) | 14.7% (inactive) | 17.1% (inactive) | -2.45% (inactive) | 17.1% (inactive)
CCOC(=O)c1n[nH]c(C)c1C/C(=N/O)c1ccccc1 | -14.3% (inactive) | -24.4% (inactive) | -8.25% (inactive) | -14.9% (inactive) | -14.9% (inactive) | -35.9% (inactive)
NC(=O)[C@@H]1CCCN1C(=O)c1cccnc1 | -14.9% (inactive) | -18.2% (inactive) | -12.9% (inactive) | -14.7% (inactive) | 4.75% (inactive) | -13% (inactive)
C=C(Cl)C(Br)(CCl)CCC(Cl)C(C)C (configuration not stated) (tested in a mixture with another compound) | 85% (active) | 86.3% (active) | 91% (active) | 91.5% (active) | 90.7% (active) | 73.8% (active)
CC(=O)OC1Cc2ccccc2C(OC(C)=O)Cc2ccccc21 (configuration not stated) | 29.6% (inactive) | 7.4% (inactive) | -1.25% (inactive) | 1.6% (inactive) | 18.4% (inactive) | 0.05% (inactive)
CC(=O)OCC1Cn2c(c(-c3ccccc3)c(=O)[nH]c2=S)O1 (configuration not stated) | -9.15% (inactive) | 14.5% (inactive) | 5.95% (inactive) | -1.95% (inactive) | -6.35% (inactive) | 8.25% (inactive)
COC(=O)c1ccc(C=O)[nH]1 | 8% (inactive) | -22.1% (inactive) | 0.55% (inactive) | -10.5% (inactive) | 4.7% (inactive) | 7.25% (inactive)
Cc1c([N+](=O)[O-])cc(C(=O)O)cc1[N+](=O)[O-] | 35.6% (inactive) | -0.15% (inactive) | 16.4% (inactive) | -7.4% (inactive) | 2.55% (inactive) | 27.9% (inactive)
CN(C)CNc1ncnc2onc(-c3ccccc3)c12 | 10.1% (inactive) | 14.5% (inactive) | 13.7% (inactive) | 11.6% (inactive) | -5.5% (inactive) | -4.15% (inactive)
CCCC(=O)Oc1ccc(C(C)(C)C)cc1 | 38.7% (inactive) | 6.75% (inactive) | 15.2% (inactive) | 10.8% (inactive) | 20.4% (inactive) | 5.5% (inactive)
O=C(O)c1cc(CC2Cc3cc4c(cc3C2=O)CCC4)cc2c1CCC2 (configuration not stated) | -27.4% (inactive) | -30.1% (inactive) | -21.6% (inactive) | 6.05% (inactive) | -18.8% (inactive) | -21.8% (inactive)
N#C[C@H]1CC2C=CC1C2 (some centres not stated) | 12.2% (inactive) | -20% (inactive) | 0.7% (inactive) | 8.2% (inactive) | 0.8% (inactive) | 15.7% (inactive)
CC1CC(C#N)=C2NCCCCN2C1=O (configuration not stated) | -21.6% (inactive) | -44.8% (inactive) | -2.25% (inactive) | 3.65% (inactive) | -7.9% (inactive) | -14.3% (inactive)
C=CCOc1ccc(C2CCCCC2)cc1 | 42% (inactive) | 16.9% (inactive) | 20.5% (inactive) | 11.6% (inactive) | -2.75% (inactive) | 18.3% (inactive)
O=C1OC2C(O)C(N(O)c3ccccc3)OC2[C@@H]1O (some centres not stated) | 1.85% (inactive) | 17.5% (inactive) | 21.9% (inactive) | 9.2% (inactive) | 21.8% (inactive) | 15.1% (inactive)
COc1c(NC(=O)c2ccc([N+](=O)[O-])cc2)cccc1[N+](=O)[O-] | 0.45% (inactive) | 14.3% (inactive) | 5.1% (inactive) | -0.2% (inactive) | 32.2% (inactive) | 20.4% (inactive)
CCOC(=O)C[C@](C)(O)C1CCCN1 (some centres not stated) | 26.5% (inactive) | 11.8% (inactive) | 5.95% (inactive) | 5.3% (inactive) | -3% (inactive) | 8.75% (inactive)
NC(Cc1c[nH]c2ccc(O)cc12)C(=O)O (configuration not stated) | -5.85% (inactive) | -8.35% (inactive) | -4.9% (inactive) | 4.9% (inactive) | -0.7% (inactive) | -9.3% (inactive)
CCCCCCCc1c(C)c2ccc(OC)cc2[nH]c1=O | -9.8% (inactive) | -29.1% (inactive) | -5.8% (inactive) | -5% (inactive) | -6.85% (inactive) | -5.15% (inactive)
Cc1nn(C(=O)c2ccc(Cl)cc2)c2c1C(c1ccccc1[N+](=O)[O-])SC(N)=N2 (configuration not stated) | -9.6% (inactive) | -1.5% (inactive) | 7.05% (inactive) | 33% (inactive) | 27.6% (inactive) | -9.05% (inactive)
CCCCC(CC)CCC(O)C(O)C(C)C (configuration not stated) (tested in a mixture with another compound) | -3.85% (inactive) | 3.2% (inactive) | -7.8% (inactive) | -14.3% (inactive) | -8.95% (inactive) | -14.8% (inactive)

Source: PubChem BioAssay (NCI)
